Bioassay records deposited in PubChem BioAssay by several laboratories.
Hits are enriched below; roughly 2.1% of the tested compounds scored in any of these assays.
PGE2 EP2 inh: blocks the human prostaglandin E2 receptor EP2. C6 glioma cells expressing human EP2, cAMP TR-FRET; cells stimulated with saturating PGE2. inhibition, % at 25 µM. hit rate 0.52% among 260,000;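 active = percent inhibition above 40 after rounding to a whole number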;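 note: rat C6 glioma host cells with rolipram phosphodiesterase inhibitor present; the protocol text gives 20 µM as final concentration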
Target sequence (P43116 whole entry, looked up): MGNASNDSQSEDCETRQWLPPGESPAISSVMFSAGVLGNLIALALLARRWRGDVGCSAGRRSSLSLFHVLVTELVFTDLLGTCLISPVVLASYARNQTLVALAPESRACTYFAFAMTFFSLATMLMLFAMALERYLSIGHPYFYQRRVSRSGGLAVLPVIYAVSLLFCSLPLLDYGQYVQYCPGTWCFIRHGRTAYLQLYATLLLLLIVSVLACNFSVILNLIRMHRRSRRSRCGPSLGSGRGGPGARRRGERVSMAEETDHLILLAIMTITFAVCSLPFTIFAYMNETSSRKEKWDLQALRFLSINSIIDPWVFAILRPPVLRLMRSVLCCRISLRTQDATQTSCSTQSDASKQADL
CHT block: inhibitors of human choline transporter CHT; hit rate 0.86% among 310,000; CHT-expressing cells, membrane potential dye, choline response; stronger effect = lower value; B-score at 10 µM; AID 488975; Q9GZV3;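 active = B-score over 3 SD under the library average, and starting fluorescence ratio not unusually high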;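 note: choline stimulus applied at its EC90 after an EC20 pre-addition; B-score computed on integrated fluorescence ratio after choline addition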
CHT PAM: allosteric activators of human choline transporter CHT; Q9GZV3; hit rate 0.49% among 310,000; CHT-expressing cells, membrane potential dye, choline EC20; stronger effect = higher value; LV-AA mutant CHT in HEK293 cells; B-score at 10 µM;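 active = initial fluorescence not abnormally high and integrated response B-score, plate-corrected, over 3 SD above library mean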
EP2 mod: EP2 receptor (human) modulation | hit rate 0.83% among 260,000 | EP2-expressing cells, cAMP HTRF FRET, PGE2 co-stimulation | P43116 | AID 940 | induction, % at 25 µM;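 active = compounds whose cAMP rise, as percent of the full-agonist control response, exceeds 60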;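 note: rat C6 glioma line stably carrying human EP2 under a CMV promoter; the protocol text gives 20 µM as final concentration; 100% = response of wells given 1 µM PGE2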
CHT inh conf: confirmation of human choline transporter CHT inhibitors; CHT activity remaining % of control (stronger effect = lower value), % at 10 µM; shares compounds with CHT block; CHT-expressing cells, choline membrane potential dye; LV-to-AA substituted CHT, HEK293 cells; AID 493221; hit rate 70% among 2,400;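 active = choline transporter activity left, mean of duplicates at 10 µM, below buffer-only control mean minus 3 SD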;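 note: depolarization triggered by choline at its EC90 following an EC20 pre-addition; 0% = hemicholinium-3 full block and 100% = buffer-only control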
HEK293 MPD ctr: activity in parental HEK293 cells lacking CHT; shares compounds with CHT block; membrane potential dye, choline response; active = decrease or increase beyond buffer ±3SD; membrane potential ratio readout (active if shifted either direction beyond buffer ±3SD; no single direction) at 10 µM; hit rate 4% among 2,400;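 note: parental cells lack the transporter so any hit is non-specific; ratio is peak minus trough fluorescence over baseline after EC90 choline challenge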
An asterisk follows results filed as active; i = inactive; nt = no result shown.

SMILES | PGE2 EP2 inh | CHT block | CHT PAM | EP2 mod | CHT inh conf | HEK293 MPD ctr
Cc1cc(C)cc(CC(Cc2nc3ccccc3[nH]2)c2nc3ccccc3[nH]2)c1 (configuration not stated) | 8 | -8.7* | i | 10 | 54%* | i
COc1ccc(C(CCN2CCCC2)c2c(OC)cc(OC)c3c(-c4ccccc4)cc(=O)oc23)cc1 (configuration not stated) | 6 | -5.2* | i | -11 | 51%* | i
COc1ccc(C(=O)N(C)Cc2ccc(C)o2)cc1OC1CCN(C(C)C)CC1 | nt | -6.3* | i | nt | 30%* | i
Cn1nc(-c2ccccc2)c2nc3ccccc3nc21 | 21 | -6.3* | i | 43 | i | -9.9*
COc1ccccc1NC(=S)NCCN1CCOCC1 | 7 | -8.3* | i | 1 | i | i
CCc1c(C)nc2ncnn2c1NCCc1ccccc1 | 3 | -5.2* | i | -16 | 47%* | i
O=C(C[n+]1cc(Br)cc2ccccc21)c1ccccc1 | nt | -6.4* | i | nt | 56%* | 2.4*
Cc1ccc(NC(=O)C(=O)NCc2ccccn2)cc1Cl | 10 | nt | nt | -42 | nt | nt
O=C(c1ccc(Cl)nc1)c1cccs1 | 2 | i | i | 25 | nt | nt
COc1cc(SC)ccc1C(=O)OCC(=O)NC1CCCCC1 | 0 | i | i | -12 | nt | nt
Cc1c(CN(C)C(=O)CSc2nc(-c3ccco3)cc(C(F)(F)F)n2)cnn1C | 3 | -7* | i | -7 | 69%* | -8.6*
Cn1c(CN2CCCC2)c(C#N)c2ccccc21 | 9 | -5* | i | 22 | 71%* | i
COc1ccc(N2CCN(C(=O)CN(c3cccc(Cl)c3)S(C)(=O)=O)CC2)cc1 | 6 | nt | nt | -19 | nt | nt
O=C(c1ccc(-c2ccc(Cl)cc2Cl)o1)N1CCCCC1 | 5 | nt | nt | 8 | nt | nt
Cn1ccnc1C1(O)CCN(C(=O)CC2CCCCC2)CC1 | nt | nt | nt | -55 | nt | nt
Cc1nc2ccccc2n1CCOc1ccccc1 | nt | i | i | nt | nt | nt
Cn1c(-c2sccc2OCc2ccc(Cl)cc2Cl)n[nH]c1=S | 5 | -5.6* | i | 32 | i | i
CSc1nccc(Nc2ccccc2)c1C#N | 13 | i | i | 12 | nt | nt
Cc1ccc(-n2[nH]c(C)c(/C=N/Nc3ccc([N+](=O)[O-])cc3[N+](=O)[O-])c2=O)cc1C | 3 | -8.4* | i | -4 | 36%* | i
CCSc1nnc([C@H](Cc2ccccc2)NC(=O)OC(C)(C)C)o1 | 2 | -7* | i | -8 | i | i
COc1cccc(CCNC(=O)c2ccc(OC)c(OC3CCN(C(C)C)CC3)c2)c1 | nt | -13* | i | nt | 12%* | i
CCOC(=O)c1c(NC(=O)CCN2C(=O)c3cccc([N+](=O)[O-])c3C2=O)sc(C(=O)OC(C)C)c1C | 7 | -7.5* | i | 18 | 70%* | i
CCc1nn(CC(=O)NC(C)(C)C)c(=O)c2cc3sc(C)cc3n12 | nt | nt | nt | -32 | nt | nt
C[C@@H](Cn1nnc2ccccc21)NC(=O)c1ccco1 | 3 | nt | nt | -28 | nt | nt
Cc1cccc2cc(CN(Cc3nnnn3Cc3ccc(F)cc3)CC3CCCO3)c(=O)[nH]c12 (configuration not stated) | 5 | nt | nt | 8 | nt | nt
SMILES | PGE2 EP2 inh | CHT block | CHT PAM | EP2 mod | CHT inh conf | HEK293 MPD ctr
O=C(N/N=C/c1ccncc1)c1cc([N+](=O)[O-])cc([N+](=O)[O-])c1 | 6 | i | i | 33 | nt | nt
CC(C)c1ccc(Nc2c([N+](=O)[O-])c(=O)n(C)c3ccccc23)cc1 | 0 | i | i | 5 | nt | nt
CCOc1ccc2[nH]c3c(c2c1)CN(C(=O)CCc1cc(OCC)no1)CC3 | 5 | nt | nt | -39 | nt | nt
CN(Cc1ccccc1)C(=O)COc1ccc(S(=O)(=O)N2CCCC2)cc1 | 12 | nt | nt | -19 | nt | nt
COc1ccc(-n2nnnc2-c2ccccc2)cc1 | 4 | i | i | 5 | nt | nt
CCc1nnc(NS(=O)(=O)c2ccc(NC(=O)OC)cc2)s1 | 9 | i | i | 14 | nt | nt
Cc1nn(CC(=O)NC2CC2)c(=O)c2cc3ccsc3n12 | nt | nt | nt | 16 | nt | nt
Cc1ccc(-n2nc3c(=O)n(C(C)C(=O)NCCCc4ccccc4)nc(C)c3c2C)cc1 (configuration not stated) | nt | -5* | i | nt | i | i
O=C(Nc1cc(S(=O)(=O)N2CCCCC2)ccc1O)c1ccccc1NS(=O)(=O)c1ccc(F)cc1 | 4 | -5.4* | i | 20 | 27%* | i
O=C(Nc1ccccc1Cl)c1ccc2nc(N3CCOCC3)sc2c1 | nt | i | i | nt | nt | nt
COc1ccccc1CNC(=O)CCC(=O)N1CCOc2ccc(Cl)cc21 | nt | i | i | nt | nt | nt
Cc1nn(-c2ccc(Cl)cc2)c(=O)c2ccccc12 | 10 | i | i | 24 | nt | nt
CC(C)(C)c1ccc(NC(=O)COC(=O)CCN2C(=O)c3cccc([N+](=O)[O-])c3C2=O)cc1 | 8 | i | i | -8 | nt | nt
O=C(COc1ccccc1/C=C1\SC(=O)NC1=O)Nc1ccccc1 | 7 | -5.7* | i | -13 | 51%* | i
NNc1nc2sc3c(c2c(=O)n1-c1ccccc1)CCC3 | 5 | nt | nt | -21 | nt | nt
CCOC(=O)c1cnc2c(CC)cccc2c1NCCCN1CCOCC1 | nt | i | i | nt | nt | nt
O=C(CSc1nc(-c2ccccc2)cc(C(F)(F)F)n1)N1CCOCC1 | 7 | -5.8* | i | -85 | i | i
CS(=O)(=O)N1CCN(c2ccc(NC(=O)c3ccc(Cl)cc3Cl)cc2)CC1 | 18 | nt | nt | -9 | nt | nt
Cc1ccc(-n2c(C)cc(C(=O)COC(=O)C3=NNC(=O)CC3)c2C)cc1 | 8 | -6.5* | i | 20 | 18%* | -12*
COc1ccc(C2CC(=O)Oc3c(C(CCN4CCCCC4)c4ccc(N(C)C)cc4)c(OC)cc(OC)c32)cc1 (configuration not stated) | 24 | -5.9* | i | 5 | 47%* | i
CCCc1cc(O)c2c(C)cc(=O)oc2c1 | 16 | -7.6* | i | -6 | 48%* | i
COc1ccc(S(=O)(=O)Cc2ccc(C(=O)N3CCN(c4cccc(C)c4)C(C)C3)o2)cc1 (configuration not stated) | 18 | -5.4* | i | -8 | i | i
Cc1ccc(C(=O)CSc2ncn[nH]2)cc1 | 13 | i | i | -11 | nt | nt
O=C(NNc1nc(-c2ccccc2)cs1)c1ccc(F)cc1 | 5 | -5.2* | i | 19 | 71%* | i
NS(=O)(=O)c1ccc(NC(=O)c2ccccc2C(=O)N2CCOCC2)cc1 | 9 | nt | nt | 2 | nt | nt
Oc1c(Br)cc(Cl)cc1C=Nc1ccccc1Br | 15 | -7.1* | i | -3 | 68%* | i
Cc1cc(C)c(S(=O)(=O)N(CC(=O)NCc2ccncc2)C2CCCCC2)c(C)c1 | 25 | nt | nt | 18 | nt | nt
CCCCCn1c(CN2CCCCC2C)nc2c1c(=O)n(C)c(=O)n2C (configuration not stated) | 4 | -5* | i | 32 | 45%* | i
